Laboratory results: PubChem BioAssay (EPA / NIEHS)
Records with an inconclusive call do not appear. Activity calls are given as the source filed them. How the source made its calls: active means hit-call score of the fitted dose curve at least 0.9, where 1 is the maximum; inconclusive means response in the unintended direction; inactive means score below 0.9.

molecular target: Androgen receptor (Homo sapiens) (UniProt P10275); experiment: ATG_AR_TRANS: Attagene TRANS-FACTORIAL HepG2 Assay for human Androgen Receptor (AR) (AID 2282973); conditions: HepG2 Attagene TRANS-FACTORIAL AR reporter transcription
Sequence (P10275 whole entry, looked up, the tested form may be a part): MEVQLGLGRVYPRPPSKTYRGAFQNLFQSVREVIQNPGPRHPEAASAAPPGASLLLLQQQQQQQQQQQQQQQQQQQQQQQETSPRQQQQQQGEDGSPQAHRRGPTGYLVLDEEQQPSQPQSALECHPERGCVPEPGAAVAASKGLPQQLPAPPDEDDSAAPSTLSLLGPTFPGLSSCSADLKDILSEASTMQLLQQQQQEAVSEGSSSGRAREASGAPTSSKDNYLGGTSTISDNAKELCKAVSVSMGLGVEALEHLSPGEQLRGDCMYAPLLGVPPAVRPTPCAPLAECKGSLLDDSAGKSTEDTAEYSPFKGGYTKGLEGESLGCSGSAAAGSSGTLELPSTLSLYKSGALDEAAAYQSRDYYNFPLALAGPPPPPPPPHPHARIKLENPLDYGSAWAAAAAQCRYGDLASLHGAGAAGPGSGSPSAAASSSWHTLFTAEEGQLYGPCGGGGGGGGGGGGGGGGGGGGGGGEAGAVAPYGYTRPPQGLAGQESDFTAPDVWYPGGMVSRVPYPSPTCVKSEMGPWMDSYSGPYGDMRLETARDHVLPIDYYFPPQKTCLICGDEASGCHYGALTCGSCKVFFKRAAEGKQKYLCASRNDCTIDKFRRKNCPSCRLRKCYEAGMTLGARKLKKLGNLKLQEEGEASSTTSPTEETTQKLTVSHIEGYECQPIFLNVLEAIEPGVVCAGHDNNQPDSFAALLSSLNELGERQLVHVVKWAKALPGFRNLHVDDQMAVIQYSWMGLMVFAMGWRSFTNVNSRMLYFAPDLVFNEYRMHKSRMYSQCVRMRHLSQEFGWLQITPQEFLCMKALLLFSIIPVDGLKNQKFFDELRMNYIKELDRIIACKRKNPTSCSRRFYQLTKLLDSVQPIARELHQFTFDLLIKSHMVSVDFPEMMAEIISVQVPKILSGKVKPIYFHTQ
Method in brief: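 Readout is reporter transcript abundance, quantified by fluorescent RT-PCR products separated on capillary electrophoresis. Human HepG2 liver cells carried transiently transfected NR-Gal4 chimera plus GAL4-UAS reporter constructs and were dosed for 24 h; activity scored upward versus DMSO.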

| Structure (SMILES) | AC50 | outcome |
| --- | --- | --- |
| CC(=O)C1(C)CC2=C(CCCC2(C)C)CC1C (stereo unspecified) | 158 µM (active) | – |
| COc1ccccc1OCC(O)CO (stereo unspecified) | – | inactive |
| OCCN1CN(CCO)CN(CCO)C1 | – | inactive |
| C#CC(C)N(C)C(=O)Nc1ccc(Cl)cc1 (stereo unspecified) | – | inactive |
| O=C(O)c1ccccc1C(=O)OCc1ccccc1 | – | inactive |
| CCCCCCCCCC[N+](C)(C)[O-] | – | inactive |
| CC(=O)N(C)C | – | inactive |
| C=CC(=O)OCCCCCCCC(C)C | – | inactive |
| Nc1cc([N+](=O)[O-])ccc1O | – | inactive |
| CN(C)CCOC(c1ccccc1)c1ccccc1 | – | inactive |
| CCC(C)c1cc([N+](=O)[O-])cc([N+](=O)[O-])c1OC(=O)OC(C)C (stereo unspecified) | – | inactive |
| C=CC(=O)OCCOC1C2CCC1C1CC=CC12 (stereo unspecified) | – | inactive |
| CC(C)CCCC(C)CCO (stereo unspecified) | – | inactive |
| CCN=c1cc2oc3cc(NCC)c(C)cc3c(-c3ccccc3C(=O)OCC)c-2cc1C | – | inactive |
| CCCCCCc1ccc(N)cc1 | – | inactive |
| CCc1ccc(C)nc1 | – | inactive |
